Assay outcomes (PubChem)
Pf growth 48h: inhibits P. falciparum growth in the first generation, 48 h. actives 5.9% (n = 310,000). Potency, µM (top dose mostly 28.7 µM), most hits filed as inhibitors. P. falciparum luciferase growth in erythrocytes, 48 h
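Luciferase-expressing P. falciparum in infected erythrocytes (2% hematocrit, 0.1% parasitemia final) in RPMI 1640/0.5% Albumax were exposed to compound for 48 hours at 37 C, 5% CO2; growth read as luminescence.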
Shiga inhibitor: Shiga toxin inhibition; Vero cells, Shiga toxin protein synthesis inhibition reporter; inhibition, % at 38.7 µM; actives 9.2% (n = 290,000); in the data active = inhibition mostly above about 28%, no sharp cut-off; inactive = mostly below about 43%
HCV inh: HCV inhibition. Huh7.5.1 HCVcc-Cre infection, luciferase reporter, 44 h. Potency, µM (titrated, usually from 41.8 µM), actives largely listed as inhibitors. actives 3.4% (n = 340,000)
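Cells seeded at 1,000/well and cultured 4 h, then compounds added followed by HCVcc-Cre virus (~0.5 moi). After 44 h further culture, luciferase substrate was added, plates held 15 min at room temperature, and luminescence read for 15 sec.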
CHX counter: counter-screen hit for Shiga toxin inhibitors, cycloheximide; cell reporter, cycloheximide protein synthesis inhibition counterscreen; max response, %; actives 12% (n = 300,000); AID 2314; in the data active = max response mostly above about 13%, no sharp cut-off; inactive = mostly below about 14%; also: read at 38.3 µM for the half of the compounds with a filed dose
Pf growth 96h: inhibits malaria parasite growth, 96 h; P. falciparum luciferase reporter growth, 96 h; Potency, µM (doses to about 28.7 µM), most hits filed as inhibitors; actives 6.9% (n = 320,000); AID 504834
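Plates of compound plus infected erythrocytes (2% hematocrit, 0.05% parasitemia final) incubate 96 hours, 37 C, 5% CO2. Detection reagent added; reduced luminescence from the parasites' luciferase reporter flags inhibition.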
AMA1 RON2 block: inhibitors of Plasmodium falciparum AMA1-RON2 interaction. AlphaScreen AMA1-biotinylated RON2 peptide binding. Potency, µM (top dose mostly 58.2 µM), actives largely listed as inhibitors. actives 0.2% (n = 360,000). AID 720542; also: nearly all actives have a fitted effect of over 45% in size
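AMA1 (3D7) with his tag at 25 nM final met compounds first, then biotinylated RON2 peptide at 25 nM; detection used donor plus acceptor beads, 10 µg/mL apiece, read by AlphaScreen after 30 min at room temperature.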
Large screens that a line does not name were inactive. Sampled rows, rich in hits. Any-hit rate of the full collection: about 21%. Unless noted, calls follow the shape of the dose curve; as a rule, active = well fitted curve in the direction sought with a large enough effect; inconclusive = small, poorly fitted or top-dose-only effect, or another doubt; inactive = no such curve, though single readings can be large; an effect the other way counts as inactive or inconclusive.

C=CCSc1nncn1/N=C/c1ccc(OC)cc1	Shiga inhibitor 76.5, CHX counter 37.2
CSc1ncccc1C(=O)N(C)CC(=O)Nc1cccc(F)c1	none
CC(=O)Nc1cccc(/C(C)=N/NC(=O)c2cccc(S(=O)(=O)N3CCCC3)c2)c1	none (no result: Pf growth 48h, Shiga inhibitor, HCV inh, CHX counter, Pf growth 96h)
CCN1C(=O)/C(=C\N(C(C)=O)c2ccccc2)OC1=S	Shiga inhibitor 31, HCV inh inconclusive, CHX counter 32, Pf growth 96h 12µM
O=C(O)/C=C\c1ccc(Cn2ccnc2)cc1	Pf growth 96h inconclusive (no result: Shiga inhibitor, HCV inh, CHX counter, AMA1 RON2 block)
CC(C)N1CCC1(C)C(=O)Nc1nc2ccccc2[nH]1 (stereo not drawn)	none (no result: Pf growth 48h, Shiga inhibitor, HCV inh, CHX counter, Pf growth 96h)
CCN(CC)S(=O)(=O)c1ccc(OCC(=O)NC(=O)Cc2ccccc2)c([N+](=O)[O-])c1	Pf growth 96h inconclusive (no result: Shiga inhibitor, CHX counter)
Cc1nnc(SCC(=O)N(CC(C)C)C2CCS(=O)(=O)C2)s1 (stereo not drawn)	HCV inh inconclusive (no result: Shiga inhibitor, CHX counter)
Nc1ccc(-c2ccccc2)cc1	none (no result: Pf growth 48h, Shiga inhibitor, CHX counter, Pf growth 96h)
CCc1cccc(NC(=O)CNC(=O)N2CC(=O)Nc3ccccc32)c1	CHX counter 26
CN(CC(=O)Nc1ccccc1Cl)CC(=O)Nc1sc2c(c1C(N)=O)CCC2	HCV inh inconclusive, Pf growth 96h inconclusive (no result: Shiga inhibitor, CHX counter)
O=C(CCC1CCCC1)N[C@@H](Cc1ccc(O)cc1)C(=O)O	none
Cc1ccc(-c2nnn(CCC(=O)NC3CCCC3)n2)cc1	CHX counter 17, Pf growth 96h inconclusive
Oc1c(Br)cc(-c2ccccc2)cc1Br	none (no result: Pf growth 48h, Shiga inhibitor, CHX counter, Pf growth 96h)
Oc1ccccc1-[n+]1c(-c2ccccc2)cc(-c2ccccc2)cc1-c1ccccc1	Pf growth 48h 1.5µM, Pf growth 96h 1.5µM (no result: Shiga inhibitor, HCV inh, CHX counter)
Cc1ccc2[nH]c(=O)c(C(c3nnnn3CC3CCCO3)N3CCCc4ccccc43)cc2c1 (stereo not drawn)	Pf growth 48h 13µM
Cc1ccc(-c2cc(C(=O)N/N=C/c3ccc([N+](=O)[O-])o3)c3ccccc3n2)o1	Shiga inhibitor 79.6, HCV inh 11.2µM, CHX counter 32.2, Pf growth 96h 3.29µM
CCOc1cc2[nH]c(=O)n(CCCCCC(=O)NC3CCCC3)c(=O)c2cc1OCC	Pf growth 48h inconclusive, Pf growth 96h 10µM
CCCc1cc(=O)[nH]c(SCC(=O)Nc2cc(S(=O)(=O)N3CCCCC3)ccc2C)n1	Pf growth 48h inconclusive, Pf growth 96h inconclusive (no result: Shiga inhibitor, CHX counter)
CCC(=O)Nc1nc(C)c(-c2csc(Nc3cccc(C(=O)O)c3)n2)s1	Pf growth 96h inconclusive
CN(C)[C@@H]1C(=O)C(C(N)=O)=C(O)[C@]2(O)C(=O)C3=C(O)c4c(O)ccc(Cl)c4[C@H](O)[C@H]3C[C@@H]12	Pf growth 48h 6.75µM, Pf growth 96h 3.38µM (no result: Shiga inhibitor, HCV inh, CHX counter, AMA1 RON2 block)
COc1ccc(CCNS(=O)(=O)c2cc3c4c(c2)CC(=O)N4CCC3)cc1	Pf growth 48h 9.3µM
CC1Cc2ccccc2N1C(=O)COC(=O)c1ccc(Cl)c(S(=O)(=O)N2CCOCC2)c1 (stereo not drawn)	Pf growth 48h inconclusive, Pf growth 96h inconclusive (no result: Shiga inhibitor, CHX counter)
CCCCOc1ccc(-c2nnn(CC(=O)NCCc3c[nH]c4ccccc34)n2)cc1	Pf growth 48h inconclusive, HCV inh inconclusive, CHX counter 15
O=C1C[C@@H](c2ccc(O[C@@H]3O[C@H](CO)[C@@H](O)[C@H](O)[C@H]3O)cc2)Oc2cc(O)ccc21	Shiga inhibitor active, CHX counter 20.4
COc1cc(C2C(C#N)=C(N)OC3=C2C(=O)CCC3)ccc1OC(=O)N1CCOCC1 (stereo not drawn)	none
COc1ccc(C2C(C#N)=C(N)OC3=C2C(=O)CC(C)(C)C3)cc1OC (stereo not drawn)	Pf growth 96h inconclusive
Cc1ccc(OCCN2CCC2(C)C(=O)Nc2ccc3c(c2)OCCO3)cc1 (stereo not drawn)	none (no result: Pf growth 48h, Shiga inhibitor, HCV inh, CHX counter, Pf growth 96h)
CC(C)CN(C(=O)CSc1nn(-c2ccc(Cl)cc2)c(=S)s1)C1CCS(=O)(=O)C1 (stereo not drawn)	Pf growth 48h 8.3µM, Pf growth 96h inconclusive
Cc1nc(Nc2cc(F)ccc2C)c2nnn(Cc3ccccc3)c2n1	none
CCOC(=O)Cn1c(S(=O)(=O)Cc2ccccc2Cl)nc(-c2ccccc2)c1-c1ccccc1	Pf growth 48h 9.3µM, Pf growth 96h 2.6µM
COc1ccc(S(=O)(=O)N2CCN(C/C=C/c3ccccc3)CC2)cc1F	AMA1 RON2 block inconclusive
O=C(Nc1ccccn1)C1CCN(c2ncnc3c2nc2n3CCCCC2)CC1	HCV inh inconclusive, Pf growth 96h inconclusive
CCO[C@H]1OC(C(=O)NCc2ccccc2)=C[C@@H](c2cn(C(C)=O)c3ccccc23)[C@@H]1CCCO	Pf growth 48h inconclusive, Pf growth 96h inconclusive
CC(C)/C(=N/Nc1ccccc1[N+](=O)[O-])c1ccccc1	Shiga inhibitor 48, HCV inh inconclusive, CHX counter 27, Pf growth 96h 8.3µM, AMA1 RON2 block inconclusive
COc1cccc(NC(=O)CN(C)C(=O)C2CCN(C(=O)c3ccccc3C)CC2)c1	Pf growth 96h inconclusive (no result: Shiga inhibitor, CHX counter)
CC(C)C[C@H](NC(=O)c1nc[nH]c1C(=O)N[C@@H](CC(C)C)C(=O)OC(C)(C)C)C(=O)OC(C)(C)C	Pf growth 48h 6.57µM, HCV inh inconclusive, Pf growth 96h 8.28µM
C/C(=N\Nc1ccccc1[N+](=O)[O-])c1ccc(N2CCOCC2)cc1	Shiga inhibitor 86, CHX counter 21, AMA1 RON2 block inconclusive
CCN1C(=O)/C(=C/N(C)c2ccccc2)OC1=S	Shiga inhibitor 67, CHX counter 25
Cc1cc(N)n(-c2ccccn2)n1	Shiga inhibitor 72, CHX counter 17
Nc1ccccc1-[n+]1c(-c2ccccc2)cc(-c2ccccc2)cc1-c1ccccc1	Pf growth 48h 4.7µM, Pf growth 96h 2.1µM
O=[N+]([O-])c1cccc(-c2csc(N/N=C/c3cccc(O)c3)n2)c1	Shiga inhibitor 105, HCV inh inconclusive, CHX counter 28
Cc1cccc(-c2nnc(SCc3ccccc3)o2)c1	Shiga inhibitor 92, CHX counter 28
O=C(NCCc1cccnc1)C1CCC(=O)N(Cc2ccc(Cl)cc2)C1 (stereo not drawn)	Pf growth 48h inconclusive
Clc1ccc(OCc2nc(-c3ccccn3)no2)c(Br)c1	Shiga inhibitor 66, HCV inh inconclusive, CHX counter 42
Cc1cccc(NC(=S)NCc2cccn2C)c1	HCV inh inconclusive, Pf growth 96h 12µM (no result: Pf growth 48h)
CC(C)N1C/C(=C/c2ccsc2)C(=O)/C(=C/c2ccsc2)C1	Pf growth 48h inconclusive, HCV inh inconclusive, CHX counter 15, Pf growth 96h inconclusive
Cc1c(Cl)cccc1NC(=S)NCc1cccn1C	CHX counter 52
COc1cc(OC)cc(-c2noc([C@H]3C[C@H](O)[C@@H](CO)O3)n2)c1	none (no result: Pf growth 48h, Shiga inhibitor, HCV inh, CHX counter, Pf growth 96h)
C=C1c2cccc(O)c2C(O)=C2C(=O)[C@@]3(O)C(O)=C(C(N)=O)C(=O)[C@@H](N(C)C)[C@@H]3[C@@H](O)[C@H]12	Pf growth 48h 3.22µM, Pf growth 96h 1.28µM (no result: Shiga inhibitor, HCV inh, CHX counter, AMA1 RON2 block)
COc1ccc(C2NCc3ccc4c(c3-n3cccc32)OCO4)cc1O (stereo not drawn)	Pf growth 48h 6.6µM, HCV inh 0.56µM (no result: Pf growth 96h)
CCOC(=O)C1=CC[C@H]2c3c(c4ccccc4n3C)C(=O)C1N2C(=O)OC(C)(C)C	Pf growth 96h inconclusive (no result: Shiga inhibitor, CHX counter)
